Compounds without any hit were thinned out: in the full panel of roughly 83,000, 20% have a hit.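 Percent growth is the endpoint: 0 to 100 indicates growth inhibition (40 means 60% inhibition), 0 means no net growth, and negative values indicate cell death.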 A number with no mark means an inactive call. Active and inactive are the calls of the source. Rule for the calls: active = growth percent below 10; inactive = the rest.
Key:
Experiment in all cases: NCI-60 one-dose screen, 48 h (100 = growth as untreated, 0 = no growth, -100 = all killed)
Conditions in all cases: 10 µM unless noted
SR leukemia = tested on: SR leukemia
RPMI-8226 leukemia = tested on: RPMI-8226 leukemia
OVCAR-8 ovarian = tested on: OVCAR-8 ovarian
OVCAR-5 ovarian = tested on: OVCAR-5 ovarian
OVCAR-4 ovarian = tested on: OVCAR-4 ovarian
SK-OV-3 ovarian = tested on: SK-OV-3 ovarian
IGROV1 ovarian = tested on: IGROV1 ovarian
OVCAR-3 ovarian = tested on: OVCAR-3 ovarian
HS 578T breast = tested on: HS 578T breast
NCI/ADR-RES ovarian = tested on: NCI/ADR-RES ovarian
T-47D breast = tested on: T-47D breast
BT-549 breast = tested on: BT-549 breast
MDA-MB-435 melanoma = tested on: MDA-MB-435 melanoma
SW-620 colon = tested on: SW-620 colon
MCF7 breast = tested on: MCF7 breast
HCT-116 colon = tested on: HCT-116 colon
KM12 colon = tested on: KM12 colon
HCC-2998 colon = tested on: HCC-2998 colon

Row | Compound | growth (SR leukemia) | growth (RPMI-8226 leukemia) | growth (OVCAR-8 ovarian) | growth (OVCAR-5 ovarian) | growth (OVCAR-4 ovarian) | growth (SK-OV-3 ovarian) | growth (IGROV1 ovarian) | growth (OVCAR-3 ovarian) | growth (HS 578T breast) | growth (NCI/ADR-RES ovarian) | growth (T-47D breast) | growth (BT-549 breast) | growth (MDA-MB-435 melanoma) | growth (SW-620 colon) | growth (MCF7 breast) | growth (HCT-116 colon) | growth (KM12 colon) | growth (HCC-2998 colon)
1 | C#CC#CC#CC#CC#CC#CC#CC#CC[C@@H]1OC[C@H](COC(=O)O[C@@H](C(=O)O[C@H]2C[C@@]3(O)[C@@H](OC(=O)c4ccccc4)[C@@H]4[C@]5(OC(C)=O)CO[C@@H]5C[C@H](O)[C@@]4(C)C(=O)[C@H](OC(C)=O)C(=C2C)C3(C)C)[C@@H](NC(=O)c2ccccc2)c2ccccc2)O1 | 20.5% | 9.65% (active) | 33.8% | 24.3% | 62.9% | 51.7% | 32.6% | 7.3% (active) | 5.42% (active) | 102% | 39.1% | 34.6% | -63.1% (active) | 28.5% | 18% | 12.5% | 9.33% (active) | –
2 | O=C(Oc1ccccc1)c1cc(O)c(O)c(O)c1 | 32.9% | 65.7% | 71.4% | 107% | 63.7% | 77.3% | 76% | 18.1% | 39.9% | 61.1% | 59.7% | 65.1% | – | 62.7% | 79.3% | 58.8% | 74.7% | 68.5%
3 | COC(=O)c1cc(-c2cc(OC)c(OC)c(OC)c2)[nH]c1N/N=C/c1c(Cl)cccc1Cl | -17.6% (active) | 18.4% | 5.44% (active) | 22.7% | 5.08% (active) | 28.3% | -54.8% (active) | 9.29% (active) | -5.55% (active) | 6.82% (active) | 9.55% (active) | 128% | – | 44.9% | 7.14% (active) | 5.15% (active) | 15% | -62% (active)
4 | COc1ccc(NC(=O)c2ccc(Cl)cc2Cl)cc1 | 98.2% | 101% | 98.6% | 101% | 78.7% | 106% | 106% | 106% | 96.8% | 97.5% | 94.5% | 101% | – | 95% | 93.8% | 99.4% | 99.1% | 105%
5 | CO[C@H]1CC(c2ccc[nH]2)=N[C@]12O[C@@H](C)C[C@@H]1CCCCCCCc3ccc([nH]3)[C@H]12 | 9.34% (active) | -1.79% (active) | 14.8% | 29.7% | 29.2% | 30% | 28.9% | 29.2% | 29.2% | 17.1% | 11.8% | 33.7% | – | 21.5% | 16.5% | 8.1% (active) | 18.3% | 22.1%
6 | CCCCCCCCNc1ncnc2c1ncn2Cc1nnc2c3ccccc3c(Cl)nn12 | 16.7% | 35.4% | 30% | 102% | 42.9% | 4.2% (active) | 31.4% | 58% | 54.3% | 35.3% | 26.5% | 28% | 46% | 56.8% | 41.4% | 31.2% | 65.3% | –
7 | C=CCOC(=O)C1=C(C)N(CC)C(=O)N(CC)C1c1c(Cl)n(C)c2ccccc12 (stereo unspecified) | 90.5% | 59.7% | 88% | 89.1% | 88.5% | 103% | 90.9% | 90% | 89.2% | 84.2% | 87.6% | 89.9% | – | 84.6% | 79% | 85.8% | 68.6% | 78%
8 | O=C(Nc1ccc(Cl)cc1)C1=NCCCCN1 | 116% | 96.3% | 91% | 85.6% | 109% | 88.1% | 79.8% | 96.9% | 97.9% | 89.3% | 68.6% | 91.3% | – | 63.8% | 81.5% | 80% | 71.2% | 96.2%
9 | Cc1ccc(C(F)(F)F)cc1N1CCN(C(=O)[C@H]2C[C@H]2c2ccc(C(F)(F)F)nc2)CC1 | 76% | 66.1% | 89.9% | 85.6% | 92% | 84.2% | 74.7% | 93.4% | 91.4% | 91.6% | 68.4% | 88.2% | – | 105% | 91.2% | 93.4% | 91.8% | 101%
10 | COc1ccc(/C=C2/CCc3cc4ccc(OC)cc4[o+]c32)c(O)c1 | -2.1% (active) | 14.1% | 42.9% | 115% | 75.9% | 103% | 9.32% (active) | 49.8% | 75.3% | 53.8% | 67.2% | 96.2% | – | 11.9% | 48.1% | -64.1% (active) | 45.4% | 64.3%
11 | COC(=O)CCc1c(/C=C2\N=C(c3ccc[nH]3)C=C2OC)[nH]c(C)c1C(=O)OCc1ccccc1 | -17.8% (active) | -32.5% (active) | – | 34.1% | 31.3% | 21.5% | 21.7% | -31.1% (active) | -14.7% (active) | 9.4% (active) | -2.41% (active) | 1.79% (active) | 2.53% (active) | 3.31% (active) | 7.6% (active) | -9.83% (active) | 10.6% | 22.8%
12 | C=C(C[n+]1ccccc1)[C@@H]1CC[C@]2(C(=O)OC)CC[C@]3(C)[C@H](CC[C@@H]4[C@@]5(C)CCC(=O)C(C)(C)[C@@H]5CC[C@]43C)[C@@H]12 | 84.8% | 52.3% | – | 101% | 55% | 99% | 64.2% | 58.9% | 87.9% | 103% | 81.4% | 72.8% | 77.6% | 89% | 82.9% | 96.9% | 78.4% | 90.9%
13 | C1=C2CCCC3=Cc4ccccc4OC23Oc2ccccc21 | 6.44% (active) | 26% | – | 71.1% | 52.6% | 30.8% | 44.5% | 3.51% (active) | 33.4% | 11.6% | 31.9% | 26.4% | -41.6% (active) | 18.1% | 13.5% | 24% | 19.8% | 58.4%
14 | COc1ccc(C(=O)/C=C/Nc2cc(-c3ccccc3)nn2-c2ccccc2)cc1 | 99.3% | 94.9% | – | 94.2% | 98.7% | 97.6% | 97.8% | 109% | 107% | 93.2% | 82% | 103% | 99.2% | 84.2% | 87.9% | 85.9% | 99.9% | 99.4%
15 | O=C1/C(=C/c2ccc(Br)cc2)COc2ccc(O)cc21 | 12.1% | -23.7% (active) | – | 94.8% | 97.9% | 120% | 84.3% | 96.8% | 96.2% | 94.6% | 80.6% | 79.2% | 75.6% | 1.35% (active) | 9.07% (active) | 16.9% | 26.8% | 89.8%
16 | CC(C)c1nc(N(C)S(C)(=O)=O)nc(-c2ccc(F)cc2)c1/C=C/C(=O)C[C@@H](O)CC(=O)O | 105% | 107% | – | 106% | 113% | 102% | 105% | 111% | 102% | – | 101% | 94.2% | 103% | 108% | 97.2% | 91.1% | 97.1% | 98.2%

— PubChem BioAssay (NCI)
